Each structure is given as a SMILES string. Inconclusive results are not listed. Activity calls are given as the source filed them. Calls come from the whole dose curve; as a rule, active = well fitted inhibition curve with a large enough effect; inconclusive = small, poorly fitted or top-dose-only effect; inactive = flat fitted curve, though single readings scatter.

Luciferin 4-monooxygenase (Photinus pyralis), sequence (P08659 whole entry, looked up): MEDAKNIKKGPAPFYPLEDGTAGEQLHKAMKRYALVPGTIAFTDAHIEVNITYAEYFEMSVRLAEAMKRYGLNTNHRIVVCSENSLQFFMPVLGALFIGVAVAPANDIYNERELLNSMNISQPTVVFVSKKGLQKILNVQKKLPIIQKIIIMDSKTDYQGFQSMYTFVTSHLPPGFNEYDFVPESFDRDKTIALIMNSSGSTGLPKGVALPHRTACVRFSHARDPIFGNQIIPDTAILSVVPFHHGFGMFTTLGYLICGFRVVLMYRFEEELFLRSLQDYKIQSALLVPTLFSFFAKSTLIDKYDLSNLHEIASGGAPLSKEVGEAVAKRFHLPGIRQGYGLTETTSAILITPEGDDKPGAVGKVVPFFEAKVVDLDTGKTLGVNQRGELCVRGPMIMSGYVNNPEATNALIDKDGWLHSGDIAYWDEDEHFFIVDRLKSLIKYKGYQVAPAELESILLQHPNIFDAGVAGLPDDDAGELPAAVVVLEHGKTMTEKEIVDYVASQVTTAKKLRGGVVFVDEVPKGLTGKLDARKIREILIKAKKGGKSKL

This experiment addresses Luciferin 4-monooxygenase (Photinus pyralis) (UniProt P08659). Briefly: FLuc inhibitory activity for the follow-up compounds in a biochemical assay with 1mM ATP. To be noted: purified P. pyralis luciferase, luminescence; series mostly up to 57.5 µM; activity change, negative = inhibition: at the top concentration. The text has this:
NCGC Assay Overview: Firefly (Photinus pyralis) luciferase is one of the most commonly used transcriptional reporters. It is considered one of the more dynamically responsive reporters - that is, responsive to changes in reporter transcription - as it requires no post-translational modifications and is enzymatically active directly after protein synthesis (Wood, 1998). With no endogenous expression in mammalian cells and without the requirement of external excitation, it offers very little background signal, thus generally providing excellent signal to background for most assays. Previous profiling work to determine the prevalence of compounds that affect FLuc enzymatic activity (PubChem AID 411) identified that ~3% of the MLSMR library (then at ~72K) inhibited FLuc. […] Of the compounds identified in this profile that inhibited FLuc, 151 compounds were selected for further analysis, in an effort to better understand their mode of inhibiting FLuc. The assay described here was to determine the activity of the compounds in a FLuc assay that contained a KM concentration of D-luciferin and a high concentration (1mM) of ATP.
NCGC Assay Protocol Summary: Reagents: 50mM Tris acetate, pH 7.5; 10mM Mg acetate; 10uM D-luciferin (Sigma #L9504); 1mM ATP; 0.01% Tween-20; 0.05% BSA; 10nM P. pyralis luciferase (Sigma #L9506) Control compounds used were two known firefly luciferase inhibitors (3-(5-(3-chlorophenyl)-1,2,4-oxadiazol-3-yl)benzoic acid and 5-(2-fluorophenyl)-3-phenyl-1,2,4-oxadiazole), and DMSO. Three microliters containing firefly luciferase substrates in buffer (final concentrations: 50mM Tris acetate, pH 7.5, 10mM Mg acetate, 0.01% Tween-20, 0.05% BSA, 10uM D-luciferin, 1mM ATP) are dispensed into each well of a Greiner white, solid-bottom 1536-well format plate using a flying reagent dispenser (FRD). These assay plates were then treated with 23nL of compound or DMSO using a Kalypsys pin tool, which allows for delivery of a 12-point intraplate titration of each compound to the assay plate (quantitative HTS), with a final compound concentrations ranging from approximately ~60uM to 0.3nM. One microliter of firefly luciferase in […] Tris-acetate buffer was then delivered by FRD to each well for a final enzyme concentration of 10nM. Luciferase activity was then measured using a ViewLux CCD imager (PerkinElmer), with an average exposure time of 2-30 seconds (2X binning, medium/high gain).
For `Nc1ccccc1-c1nc2ccccc2s1`, the Potency is 2910 nM (active).

`CCOc1ccc2nc(NC(=O)c3cc([N+](=O)[O-])ccc3N3CCOCC3)sc2c1`: the “activity change, negative = inhibition” value is 0% (inactive). As to `COc1cccc(-c2nc3ccccc3s2)c1`, the Potency is 326 nM (active).

In the case of `CCn1c(C)nc2cc(-c3nc4n(n3)Cc3ccccc3-4)ccc21`, the Potency was 32.6 nM (active).

Consider `Cn1c(N/N=C/c2cc3ccccc3nc2Cl)nc2ccccc21`, for which the Potency was 14600 nM (active). As for `COc1ccc2nc(NC(=O)CCc3ccc(OC)c(OC)c3)sc2c1`, the “activity change, negative = inhibition” value is 5.86% (inactive). Take `O=C(O)c1ccc(NC(=O)c2cc(S(=O)(=O)N3CCCCC3)c(Cl)cc2Cl)cc1`: the “activity change, negative = inhibition” value was 4.47% (inactive). As for `CCOc1ccc2nc(NC(=O)c3ccccc3)sc2c1`, the Potency was 91.9 nM (active). Still for that read-out and setting: as for `Cc1ccc(C(=O)O/N=C(\N)c2ccccn2)cc1`, the figure is 7.3 nM (active). The same measure, in the same setting: as for `O=C(Nc1ccccc1C(=O)O)c1cccc(C(=O)Nc2ccccc2C(=O)O)c1`, the figure is 11600 nM (active). In the case of `CC(C)c1ccc(C(=O)Nc2ccc(-c3nc4ccccc4s3)c(Cl)c2)cc1`, the “activity change, negative = inhibition” value is -15.3% (inactive). Still for that read-out and setting: as for `O=C(Nc1c(Cl)cc(Cl)cc1-c1nc2ccccc2s1)c1ccc(Br)o1`, the figure is -1.44% (inactive). Consider `COc1ccc2nc(NC(=O)c3ccc4ncsc4c3)sc2c1`, for which the Potency is 1460 nM (active). Turning to `O=C(Nc1ccccc1C(=O)O)c1cccc(S(=O)(=O)N2CCCC2)c1`, the Potency is 16300 nM (active). As for `Cc1c(C)c2ccc(OCC(=O)Nc3ccccn3)c(C)c2oc1=O`, the Potency was 8.2 nM (active). With `Cc1ccc2sc(-c3ccc(N)cc3)nc2c1`, the Potency was 36.6 nM (active). On the same count and under the same terms, as for `CC(C)C(=O)Nc1cccc(C(=O)Nc2ccccc2C(=O)O)c1`, the figure is 11600 nM (active).

Regarding `O=C(Nc1ccccc1C(=O)O)c1cc(S(=O)(=O)Nc2ccccc2)ccc1Cl`, the “activity change, negative = inhibition” value was -5.54% (inactive).

With `COc1ccc(NS(=O)(=O)c2cccc(C(=O)Nc3ccccc3C(=O)O)c2)cc1`, the “activity change, negative = inhibition” value is -2.81% (inactive). For the compound `Cc1ccc(C(=O)O/N=C(\N)c2ccccn2)c(Cl)c1`, the Potency was 4.6 nM (active). Same read-out and setting: as for `COc1ccc(C(=O)Nc2cccc(C(=O)O)c2)cc1S(=O)(=O)N1CCCC1`, the figure is 14600 nM (active).

Consider `COc1ccc2nc(NC(=O)Cc3cccs3)sc2c1`, for which the Potency is 4110 nM (active).

Turning to `Nc1ccc(C(=O)Nc2ccccc2C(=O)O)cc1`, the Potency was 14600 nM (active). As for `CN=c1scc(-c2ccccc2F)n1/N=C/c1ccc[nH]1`, the Potency is 58 nM (active). Regarding `COc1c(C)cccc1C(=O)Nc1ccc(-c2nc3ccccc3s2)c(Cl)c1`, the “activity change, negative = inhibition” value was 6.89% (inactive). Still for that read-out and setting: as for `COc1ccccc1C(=O)Nc1ccc(C(=O)Nc2ccccc2C(=O)O)cc1`, the figure is -4.84% (inactive). Regarding `Cc1ccc(C(=O)Nc2ccccc2C(=O)O)cc1S(=O)(=O)N1CCCCCC1`, the Potency is 1830 nM (active). `O=C(Nc1ccccc1C(=O)O)c1cc(S(=O)(=O)NCc2ccccc2)ccc1Cl`: the “activity change, negative = inhibition” value is 0.773% (inactive). As for `Nc1cccc(-c2nc3ccc(N)cc3s2)c1`, the Potency is 116 nM (active). Regarding `Nc1ccccc1C(=O)Nc1cccc(C(=O)O)c1`, the Potency is 3660 nM (active). With `Cc1ccc(C(=O)Nc2cccc(C(=O)O)c2)cc1S(=O)(=O)N1CCOCC1`, the Potency is 3260 nM (active).

In the case of `O=C(Nc1ccccc1C(=O)O)c1cccc(NC(=O)c2ccco2)c1`, the Potency was 18300 nM (active).

Consider `O=C(Cc1ccccc1)Nc1ccccc1C(=O)Nc1ccc(C(=O)O)cc1`, for which the “activity change, negative = inhibition” value was 2.57% (inactive). Regarding `O=C(Nc1ccccc1C(=O)O)c1cccc(NC(=O)c2ccccc2Br)c1`, the Potency was 36600 nM (active). As to `COc1ccc(-c2nc3ccccc3s2)cc1O`, the Potency is 25.9 nM (active).

Take `Cc1ccc(C(=O)Nc2cccc(C(=O)O)c2)cc1`: the Potency is 651 nM (active). On to `Nc1ccc2nc(-c3ccccc3)sc2c1`, for which the Potency was 36.6 nM (active). Regarding `O=C(O)c1ccc(NC(=O)c2ccccc2NC(=O)c2ccccc2Br)cc1`, the “activity change, negative = inhibition” value was -3.88% (inactive). For the compound `O=C(O)c1cccc(NC(=O)c2ccc(Cl)c(S(=O)(=O)N3CCCCCC3)c2)c1`, the Potency was 366 nM (active). The same measure, in the same setting: as for `c1ccc2sc(-c3ccc4c(c3)OCO4)nc2c1`, the figure is 91.9 nM (active).

Source of the values: PubChem BioAssay AID602364 (National Center for Advancing Translational Sciences (NCATS), 2012).
